Source: PubChem BioAssay
Activity calls are given as the source filed them.

Key:
Albumin (Bos taurus) = Albumin (Bos taurus) (UniProt P02769); test: bovine serum albumin binders on microarray, profiling panel, artefact control for SMM control protein annotation, biochemical, small-molecule microarray, Alexa647 label, 635/667 nm fluorescence (AID 1118); conditions: BSA-A647 binding, fluorescence 635 nm, higher = more signal;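 further: score merges 667 nm emission intensity and signal-to-noise per printed compound spot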
Albumin (Bos taurus), sequence (P02769 whole entry, looked up): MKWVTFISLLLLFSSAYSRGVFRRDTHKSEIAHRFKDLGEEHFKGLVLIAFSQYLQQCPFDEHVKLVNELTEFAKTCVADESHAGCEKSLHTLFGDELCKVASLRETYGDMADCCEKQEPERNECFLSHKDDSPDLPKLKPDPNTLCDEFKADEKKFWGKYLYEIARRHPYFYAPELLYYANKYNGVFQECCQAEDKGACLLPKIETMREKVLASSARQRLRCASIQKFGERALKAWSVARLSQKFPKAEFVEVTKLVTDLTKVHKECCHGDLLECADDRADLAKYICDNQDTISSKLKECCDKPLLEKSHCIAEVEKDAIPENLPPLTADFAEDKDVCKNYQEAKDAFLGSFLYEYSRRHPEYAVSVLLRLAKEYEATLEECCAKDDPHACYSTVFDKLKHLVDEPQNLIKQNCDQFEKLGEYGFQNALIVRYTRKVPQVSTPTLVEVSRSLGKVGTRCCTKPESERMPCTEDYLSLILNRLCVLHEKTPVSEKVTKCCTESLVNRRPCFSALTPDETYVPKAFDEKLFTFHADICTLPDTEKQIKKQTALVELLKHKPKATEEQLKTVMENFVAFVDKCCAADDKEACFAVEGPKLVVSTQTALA

[1] = small-molecule microarray binders of probe aXIP, primary screen, biochemical, NeuroSMM set, 635/667 nm fluorescence (AID 1119); conditions: higher = more signal, called active from +8 up or from −8 down;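 further: probe is the protein aXip251-270 applied at 1 µg/mL to compound-printed slides; binding of probe to printed compounds measured as 667 nm fluorescence plus signal to noise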
[2] = small-molecule binders of probe aNOTCH3, primary screen, biochemical, small-molecule microarray, 635/667 nm fluorescence (AID 1120); conditions: higher = more signal;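 further: probe is a biotin-tagged antibody raised against NOTCH3 rather than NOTCH3 protein; score merges spot fluorescence near 667 nm with spot signal to noise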
[3] = small-molecule binders of probe aNOTCH2, primary screen, biochemical, small-molecule microarray, 635/667 nm fluorescence (AID 1121); conditions: higher = more signal;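 further: score merges feature fluorescence read at 667 nm with its signal to noise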
[4] = target: Carbonic anhydrase 2 (Homo sapiens) (UniProt P00918); test: CAII small-molecule binders, profiling panel, biochemical, small-molecule microarray, Alexa647-labelled CAII (AID 1122); conditions: CAII-A647 binding fluorescence, higher = more signal
[5] = COS7 lysate on small-molecule microarray, probe aHis, 635 nm (AID 1123); conditions: COS7 cell lysate, fluorescence, higher = more signal;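 further: z-score combines 667nm fluorescence intensity with signal-to-noise per printed compound spot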
[6] = compound binding in COS7 lysate, probe aLAP1, primary screen, cell lysate, small-molecule microarray (AID 1124); conditions: probe aLAP1, fluorescence, higher = more signal;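 further: lysate comes from COS7 cells expressing LAP1 and is applied at 0.3 µg/mL; score merges spot fluorescence near 667 nm with signal-to-noise over triplicate slides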
Sam68 (KHDRBS1) = test: Sam68 small-molecule binders, primary screen, biochemical, small-molecule microarray, 635 nm fluorescence (AID 1125); conditions: small-molecule microarray binding, higher = more signal;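 further: score merges 667 nm channel intensity with signal to noise over triplicate slides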
[7] = test system: Chordin-like protein 2 (CHRDL2); test: CHRDL2 small-molecule binders, primary screen, biochemical, small-molecule microarray, 635 nm fluorescence (AID 1126); conditions: small-molecule microarray binding, fluorescence 635 nm; higher = more signal;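 further: printed compound slides probed with Chrdl2 protein at 4 µg/mL for 1 h at 4 C; score merges 667 nm emission intensity with signal to noise over three replicate slides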
[8] = target: Concanavalin-A (Canavalia ensiformis) (UniProt P02866); test: ConA small-molecule binders, primary screen, artefact control for SMM control protein annotation, biochemical, small-molecule microarray, Alexa647 label, 635 nm (AID 1127); conditions: ConA-A647 binding fluorescence, higher = more signal;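 further: z combines 667 nm emission intensity with signal-to-noise across three replicate slides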
Concanavalin-A (Canavalia ensiformis), sequence (P02866 whole entry, looked up): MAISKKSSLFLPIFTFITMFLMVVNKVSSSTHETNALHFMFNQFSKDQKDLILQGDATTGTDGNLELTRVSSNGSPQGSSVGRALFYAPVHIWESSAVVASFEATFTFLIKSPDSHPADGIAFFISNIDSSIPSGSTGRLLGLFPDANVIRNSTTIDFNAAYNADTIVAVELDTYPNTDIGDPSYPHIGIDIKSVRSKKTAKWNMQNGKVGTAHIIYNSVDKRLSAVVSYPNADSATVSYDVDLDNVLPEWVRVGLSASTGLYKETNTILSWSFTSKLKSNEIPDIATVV

[9] = anti-His antibody binders, primary screen, artefact control for SMM control protein annotation, biochemical, small-molecule microarray, 635 nm fluorescence (AID 1128); conditions: anti-His Alexa647 antibody binding, higher = more signal;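 further: score merges feature fluorescence with signal-to-noise for each printed compound spot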
[10] = test system: Human papillomavirus type 1a E7 protein (residues 1-88); test: HPV1a E7 small-molecule binders, primary screen, biochemical, small-molecule microarray, residues 1-88, 635 nm (AID 1129); conditions: small-molecule microarray binding, fluorescence 635 nm; higher = more signal
[11] = target: Focal adhesion kinase 1 (Homo sapiens) (UniProt Q05397); test: small-molecule microarray binders of FAK, primary screen, biochemical, 635/667 nm fluorescence, BSA, DTT (AID 1130); conditions: PTK2 binding, 635 nm fluorescence, higher = more signal;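 further: composite of spot emission at 667 nm and signal to noise over triplicate slides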
Focal adhesion kinase 1 (Homo sapiens), sequence (Q05397 whole entry, looked up): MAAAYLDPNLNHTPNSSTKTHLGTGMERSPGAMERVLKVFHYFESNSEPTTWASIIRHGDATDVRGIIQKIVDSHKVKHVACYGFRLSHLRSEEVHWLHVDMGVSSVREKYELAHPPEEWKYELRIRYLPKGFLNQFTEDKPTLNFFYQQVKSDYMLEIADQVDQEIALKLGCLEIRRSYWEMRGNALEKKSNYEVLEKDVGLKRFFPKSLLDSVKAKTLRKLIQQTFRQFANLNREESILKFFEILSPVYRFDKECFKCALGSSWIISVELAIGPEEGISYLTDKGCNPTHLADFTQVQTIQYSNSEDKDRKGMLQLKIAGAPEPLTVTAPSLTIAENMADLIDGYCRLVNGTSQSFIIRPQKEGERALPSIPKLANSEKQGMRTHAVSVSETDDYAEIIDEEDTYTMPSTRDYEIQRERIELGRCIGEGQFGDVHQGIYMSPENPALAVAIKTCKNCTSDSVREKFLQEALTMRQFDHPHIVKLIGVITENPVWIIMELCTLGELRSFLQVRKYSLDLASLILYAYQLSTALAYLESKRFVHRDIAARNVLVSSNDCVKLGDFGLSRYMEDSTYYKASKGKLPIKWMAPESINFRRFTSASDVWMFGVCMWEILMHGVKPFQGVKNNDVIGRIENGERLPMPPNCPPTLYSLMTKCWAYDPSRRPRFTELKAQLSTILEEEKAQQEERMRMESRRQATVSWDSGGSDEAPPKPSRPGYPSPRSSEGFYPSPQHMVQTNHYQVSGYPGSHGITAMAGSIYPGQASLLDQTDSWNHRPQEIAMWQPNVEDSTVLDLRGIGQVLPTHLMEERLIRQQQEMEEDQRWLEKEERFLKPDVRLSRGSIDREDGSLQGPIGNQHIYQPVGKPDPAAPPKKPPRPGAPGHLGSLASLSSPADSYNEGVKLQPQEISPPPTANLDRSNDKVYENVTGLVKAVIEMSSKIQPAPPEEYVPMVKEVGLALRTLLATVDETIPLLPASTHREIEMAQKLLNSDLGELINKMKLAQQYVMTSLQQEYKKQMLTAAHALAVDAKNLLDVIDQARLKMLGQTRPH

[12] = test system: Fibrinogen (Alexa647-labelled); test: fibrinogen binders on compound microarrays, profiling panel, artefact control for SMM control-protein annotation, biochemical, small-molecule microarray, 635/667 nm fluorescence (AID 1131); conditions: fibrinogen-A647 binding fluorescence, higher = more signal;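 further: z-score merges 667 nm fluorescence with per-spot signal-to-noise over triplicate slides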
[13] = target: Follistatin (Homo sapiens) (UniProt P19883); test: follistatin binders on small-molecule microarrays, primary screen, biochemical, small-molecule microarray, 635/667 nm fluorescence (AID 1132); conditions: FST binding, 635 nm fluorescence, higher = more signal
Follistatin (Homo sapiens), sequence (P19883 whole entry, looked up): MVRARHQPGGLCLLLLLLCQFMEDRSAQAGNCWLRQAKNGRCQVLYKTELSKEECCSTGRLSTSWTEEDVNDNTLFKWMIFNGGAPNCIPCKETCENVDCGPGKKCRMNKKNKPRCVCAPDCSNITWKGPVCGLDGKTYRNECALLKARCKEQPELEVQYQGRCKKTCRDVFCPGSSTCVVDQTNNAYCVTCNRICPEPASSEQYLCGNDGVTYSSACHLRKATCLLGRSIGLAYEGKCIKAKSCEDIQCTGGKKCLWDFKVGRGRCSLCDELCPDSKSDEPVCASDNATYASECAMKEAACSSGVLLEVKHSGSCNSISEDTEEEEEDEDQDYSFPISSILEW

[14] = target: Fibroblast growth factor 2 (Homo sapiens) (UniProt P09038); test: FGF2 binders on small-molecule microarrays, primary screen, biochemical, small-molecule microarray, 635/667 nm fluorescence (AID 1133); conditions: small-molecule microarray binding, FGF2, fluorescence 635/667; higher = more signal
Fibroblast growth factor 2 (Homo sapiens), sequence (P09038 whole entry, looked up): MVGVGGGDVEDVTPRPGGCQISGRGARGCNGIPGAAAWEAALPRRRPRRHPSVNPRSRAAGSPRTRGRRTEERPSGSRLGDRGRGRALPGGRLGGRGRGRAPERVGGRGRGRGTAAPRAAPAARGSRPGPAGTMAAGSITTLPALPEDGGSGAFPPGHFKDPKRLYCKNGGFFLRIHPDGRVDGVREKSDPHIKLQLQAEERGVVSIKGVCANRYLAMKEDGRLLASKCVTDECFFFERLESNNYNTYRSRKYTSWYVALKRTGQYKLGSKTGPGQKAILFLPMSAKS

[15] = mitochondrial membrane potential change in A549 cells, profiling panel, cell-based, JC-1 fluorescence, basal, 24 h, 100 nL (AID 1138); conditions: higher = more signal;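 further: A549 lung adenocarcinoma cells under basal conditions with no added stimulus; test concentration not given here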
Lefty1 = Lefty1 binders on small-molecule microarrays, primary screen, biochemical, small-molecule microarray, 635/667 nm fluorescence (AID 1139); conditions: small-molecule microarray binding, fluorescence 635/667; higher = more signal
[16] = test system: wheat germ agglutinin (Triticum aestivum), Alexa647-labelled; test: wheat germ agglutinin binders on compound microarrays, profiling panel, artefact control for SMM control-protein annotation, biochemical, small-molecule microarray, 635/667 nm fluorescence (AID 1140); conditions: WGA-A647 binding, 635 nm fluorescence, higher = more signal;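 further: score merges 667 nm feature emission with signal to noise over triplicate slides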
[17] = target: Luciferin 4-monooxygenase (Photinus pyralis) (UniProt P08659); test: firefly luciferase enzyme inhibitors, primary screen, biochemical, luminescence, purified enzyme, 2006 set (AID 1141); conditions: SteadyGlo luminescence, 30 min, higher = more signal, called active from +8 up or from −8 down;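 further: cell-free assay with purified firefly luciferase at 100 ng per well in PBS; test concentration not given here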
Luciferin 4-monooxygenase (Photinus pyralis), sequence (P08659 whole entry, looked up): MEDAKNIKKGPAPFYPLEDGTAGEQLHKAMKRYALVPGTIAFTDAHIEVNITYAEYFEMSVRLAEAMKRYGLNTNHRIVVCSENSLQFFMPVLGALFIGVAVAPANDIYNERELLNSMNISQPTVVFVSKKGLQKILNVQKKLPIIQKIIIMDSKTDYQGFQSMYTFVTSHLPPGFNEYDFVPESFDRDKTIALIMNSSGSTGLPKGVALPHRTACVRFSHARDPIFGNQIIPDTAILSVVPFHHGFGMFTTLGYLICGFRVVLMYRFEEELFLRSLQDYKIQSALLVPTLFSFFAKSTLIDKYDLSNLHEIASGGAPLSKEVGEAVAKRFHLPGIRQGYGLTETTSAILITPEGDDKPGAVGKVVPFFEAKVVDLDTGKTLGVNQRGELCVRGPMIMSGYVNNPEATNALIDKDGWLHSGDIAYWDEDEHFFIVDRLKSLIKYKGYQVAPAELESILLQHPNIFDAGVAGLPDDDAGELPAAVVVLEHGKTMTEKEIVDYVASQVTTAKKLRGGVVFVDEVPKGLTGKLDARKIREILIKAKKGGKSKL

Compound	composite z-score (Albumin (Bos taurus))	composite Z-score [1]	composite z-score [2]	composite z-score [3]	composite z-score [4]	composite z-score [5]	composite z-score [6]	composite z-score (Sam68 (KHDRBS1))	composite z-score [7]	composite z-score [8]	composite z-score [9]	composite z-score [10]	composite z-score [11]	composite z-score [12]	composite z-score [13]	composite z-score [14]	z-score [15]	composite z-score (Lefty1)	composite z-score [16]	z-score [17]
CCOC(=O)C[C@H]1[C@H](OC(=O)c2ccc(C(=O)c3ccccc3)cc2)[C@@H](NC(=O)c2ccc3ccccc3c2)c2cc(OCCCO)ccc2N1C(=O)Cc1ccc(OC)cc1	0.638	-0.68 (inactive)	-0.0932	-0.149	0.009	0.899	0.0147	0.484	-0.197	0.114	0.0204	0.542	0.222	0.424	0.288	0.115	0.826	0.199	0.398	0.789 (inactive)
C=CCC(OC(C)=O)[C@@H]1[C@@H](N(Cc2ccc(-c3cccc(C(F)(F)F)c3)o2)C(=O)c2ccc(C)cc2)c2cc(OCCCO)ccc2N1C(=O)Cc1ccc2ccccc2c1 (stereo not given in full)	-0.257	0.421 (inactive)	-0.0702	-0.153	-0.253	-0.275	-0.472	-2.05	0.264	-0.594	0.357	-1.49	0.0103	0.658	0.107	-0.358	0.71	-0.454	0.234	-0.453 (inactive)
C=CCNC(=O)[C@@H]1[C@H]2C(=O)O[C@H](c3ccccc3)[C@H](c3ccccc3)N2[C@H](c2ccc(OCCO)cc2)[C@@]12C(=O)Nc1ccc(C#CCC(C(=O)OC)C(=O)OC)cc12	0.64	0.788 (inactive)	0.277	0.0302	0.641	2	0.978	1.29	0.392	1.16	2.67	1.2	0.913	0.641	0.85	0.582	-0.21	0.728	1.25	-1.08 (inactive)
